Source: PubChem BioAssay AID1159580 (chemical genetic matrix, 2015)
In all, about 5,500 compounds went through this assay and about 2,000 (36%) were called active. Another 18% or so got no clear call; they are omitted. Rule as the data show it: active = normalized growth mostly below about 0.91 (no sharp cut-off); inconclusive = no clear call, values can overlap the other calls; inactive = mostly above about 0.92. The list shows a part of the results.

Assay: chemical genetic growth profiling, strain panel (AID 1159580);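 also: tested at 20 µM; growth read once vehicle control cultures reached saturation at 30 °C; 1 = growth at the plate median or of vehicle wells; lower values mean less growth of the strain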
Settings: growth OD

Measured: normalized growth

CC(C)[C@@H]1CC[C@@H](C)CC1=O
inactive: S. cerevisiae deletion strains, locus YJR066W, strain TOR1, stronger effect = lower value 0.94 | S. cerevisiae deletion strains, locus YJR075W, strain HOC1, stronger effect = lower value 1.02 | S. cerevisiae deletion strains, locus YKL009W, strain mrt4, stronger effect = lower value 1.01 | S. cerevisiae deletion strains, locus YKL068W, stronger effect = lower value 1.02 | S. cerevisiae deletion strains, locus YKL085W, strain MDH1 (second series), stronger effect = lower value 0.999 | S. cerevisiae deletion strains, locus YKL085W, strain MDH1, stronger effect = lower value 0.999 | S. cerevisiae deletion strains, locus YKL160W, strain elf1, stronger effect = lower value 0.981 | S. cerevisiae deletion strains, locus YKR001C, strain vps1, stronger effect = lower value 0.991 | S. cerevisiae deletion strains, locus YKR026C, strain gcn3, stronger effect = lower value 0.984 | S. cerevisiae deletion strains, locus YKR091W, strain srl3, stronger effect = lower value 0.991 | S. cerevisiae deletion strains, locus YLL001W, strain dnm1, stronger effect = lower value 0.98 | S. cerevisiae deletion strains, locus YLL026W, stronger effect = lower value 0.985 | S. cerevisiae deletion strains, locus YLL041C, strain sdh2, stronger effect = lower value 0.991 | S. cerevisiae deletion strains, locus YLR027C, strain aat2, stronger effect = lower value 0.979 | S. cerevisiae deletion strains, locus YLR039C, strain RIC1, stronger effect = lower value 1.09 | S. cerevisiae deletion strains, locus YLR058C, strain SHM2, stronger effect = lower value 1.02 | S. cerevisiae deletion strains, locus YLR102C, strain apc9, stronger effect = lower value 0.997 | S. cerevisiae deletion strains, locus YLR113W, strain HOG1, stronger effect = lower value 0.967 | S. cerevisiae deletion strains, locus YLR221C, strain rsa3, stronger effect = lower value 1.01 | S. cerevisiae deletion strains, locus YLR258W, strain gsy2, stronger effect = lower value 0.996 | S. cerevisiae deletion strains, locus YLR262C, strain YPT6 (second series), stronger effect = lower value 0.979 | S. cerevisiae deletion strains, locus YLR262C, strain YPT6, stronger effect = lower value 1.14 | S. cerevisiae deletion strains, locus YLR268W, strain sec22, stronger effect = lower value 1.02 | S. cerevisiae deletion strains, locus YLR320W, strain mms22, stronger effect = lower value 1.01 | S. cerevisiae deletion strains, locus YLR330W, strain CHS5, stronger effect = lower value 1.01 | S. cerevisiae deletion strains, locus YLR342W, strain FKS1 (second series), stronger effect = lower value 1.03 | S. cerevisiae deletion strains, locus YLR342W, strain FKS1, stronger effect = lower value 0.995 | S. cerevisiae deletion strains, locus YLR357W, strain rsc2, stronger effect = lower value 0.998 | S. cerevisiae deletion strains, locus YLR370C, strain arc18, stronger effect = lower value 0.983 | S. cerevisiae deletion strains, locus YLR371W, strain rom2, stronger effect = lower value 1 | S. cerevisiae deletion strains, locus YLR384C, strain iki3, stronger effect = lower value 1.01 | S. cerevisiae deletion strains, locus YLR418C, strain cdc73, stronger effect = lower value 1.01 | S. cerevisiae deletion strains, locus YML016C, strain PPZ1, stronger effect = lower value 1.01 | S. cerevisiae deletion strains, locus YML032C, strain rad52, stronger effect = lower value 1.01 | S. cerevisiae deletion strains, locus YML120C, strain ndi1, stronger effect = lower value 0.982 | S. cerevisiae deletion strains, locus YML124C, strain tub3, stronger effect = lower value 0.999 | S. cerevisiae deletion strains, locus YMR058W, strain fet3, stronger effect = lower value 0.989 | S. cerevisiae deletion strains, locus YMR078C, strain ctf18, stronger effect = lower value 1 | S. cerevisiae deletion strains, locus YMR125W, strain sto1, stronger effect = lower value 0.965 | S. cerevisiae deletion strains, locus YMR129W, stronger effect = lower value 1 | S. cerevisiae deletion strains, locus YMR205C, strain PFK2, stronger effect = lower value 1 | S. cerevisiae deletion strains, locus YMR223W, strain ubp8, stronger effect = lower value 1 | S. cerevisiae deletion strains, locus YMR231W, strain pep5, stronger effect = lower value 1 | S. cerevisiae deletion strains, locus YMR263W, strain SAP30, stronger effect = lower value 1.02 | S. cerevisiae deletion strains, locus YMR307W, strain GAS1, stronger effect = lower value 1.02 | S. cerevisiae deletion strains, locus YNL067W, strain RPL9B, stronger effect = lower value 1.03 | S. cerevisiae deletion strains, locus YNL071W, strain lat1, stronger effect = lower value 0.991 | S. cerevisiae deletion strains, locus YNL128W, strain TEP1, stronger effect = lower value 1.02 | S. cerevisiae deletion strains, locus YNL153C, strain GIM3, stronger effect = lower value 1.03 | S. cerevisiae deletion strains, locus YNL183C, strain NPR1, stronger effect = lower value 0.935 | S. cerevisiae deletion strains, locus YNL209W, strain ssb2, stronger effect = lower value 1 | S. cerevisiae deletion strains, locus YNL233W, strain BNI4, stronger effect = lower value 1.04 | S. cerevisiae deletion strains, locus YNL248C, strain rpa49, stronger effect = lower value 0.997 | S. cerevisiae deletion strains, locus YNL250W, strain rad50, stronger effect = lower value 1 | S. cerevisiae deletion strains, locus YNL271C, strain bni1, stronger effect = lower value 1 | S. cerevisiae deletion strains, locus YNL298W, strain CLA4, stronger effect = lower value 0.999 | S. cerevisiae deletion strains, locus YNL307C, strain MCK1, stronger effect = lower value 1.01 | S. cerevisiae deletion strains, locus YNL322C, strain KRE1 (second series), stronger effect = lower value 0.995 | S. cerevisiae deletion strains, locus YNL322C, strain KRE1, stronger effect = lower value 1.01 | S. cerevisiae deletion strains, locus YNR049C, strain mso1, stronger effect = lower value 1 | S. cerevisiae deletion strains, locus YNR052C, strain pop2, stronger effect = lower value 0.991 | S. cerevisiae deletion strains, locus YOL006C, strain TOP1, stronger effect = lower value 1.06 | S. cerevisiae deletion strains, locus YOL012C, strain htz1 0.896 | S. cerevisiae deletion strains, locus YOL147C, strain pex11, stronger effect = lower value 1.01 | S. cerevisiae deletion strains, locus YOR001W, strain rrp6, stronger effect = lower value 1.01 | S. cerevisiae deletion strains, locus YOR061W, strain CKA2, stronger effect = lower value 1.01 | S. cerevisiae deletion strains, locus YOR069W, strain VPS5, stronger effect = lower value 0.999 | S. cerevisiae deletion strains, locus YOR070C, strain gyp1, stronger effect = lower value 0.996 | S. cerevisiae deletion strains, locus YOR080W, strain dia2, stronger effect = lower value 0.99 | S. cerevisiae deletion strains, locus YOR083W, strain WHI5, stronger effect = lower value 0.965 | S. cerevisiae deletion strains, locus YOR106W, strain vam3, stronger effect = lower value 0.98 | S. cerevisiae deletion strains, locus YOR136W, strain idh2, stronger effect = lower value 0.987 | S. cerevisiae deletion strains, locus YOR144C, strain elg1, stronger effect = lower value 1 | S. cerevisiae deletion strains, locus YOR184W, strain ser1, stronger effect = lower value 1.02 | S. cerevisiae deletion strains, locus YOR231W, strain MKK1, stronger effect = lower value 0.955 | S. cerevisiae deletion strains, locus YOR265W, strain rbl2, stronger effect = lower value 0.989 | S. cerevisiae deletion strains, locus YOR270C, strain vph1, stronger effect = lower value 1.01 | S. cerevisiae deletion strains, locus YOR290C, strain snf2, stronger effect = lower value 0.954 | S. cerevisiae deletion strains, locus YOR316C, strain cot1, stronger effect = lower value 1.01 | S. cerevisiae deletion strains, locus YPL051W, strain arl3, stronger effect = lower value 0.998 | S. cerevisiae deletion strains, locus YPL055C, strain LGE1, stronger effect = lower value 1.02 | S. cerevisiae deletion strains, locus YPL078C, strain atp4, stronger effect = lower value 0.969 | S. cerevisiae deletion strains, locus YPL106C, strain sse1, stronger effect = lower value 0.967 | S. cerevisiae deletion strains, locus YPL240C, strain hsp82, stronger effect = lower value 0.996 | S. cerevisiae deletion strains, locus YPL241C, strain CIN2, stronger effect = lower value 1.01 | S. cerevisiae deletion strains, locus YPL256C, strain CLN2, stronger effect = lower value 0.96 | S. cerevisiae deletion strains, locus YPR119W, strain clb2, stronger effect = lower value 1 | S. cerevisiae deletion strains, locus YPR141C, strain kar3, stronger effect = lower value 0.991 | S. cerevisiae deletion strains, locus YPR163C, strain tif3, stronger effect = lower value 1.01 | S. cerevisiae deletion strains, locus YPR167C, strain met16, stronger effect = lower value 0.992 | S. cerevisiae deletion strains, strain wtn01, stronger effect = lower value 0.992 | S. cerevisiae strains, strain wild type, stronger effect = lower value 1.01
